We go through 24 targets from the supplement of paper PMC10849652.

Targets with a hit are over-represented here; the source holds about 8,800 in all. About 0.5% of all pairs of compound and target were hits. A number with no mark means an inactive call.

Sequence of UniProt P31947 (P31947 whole entry, looked up): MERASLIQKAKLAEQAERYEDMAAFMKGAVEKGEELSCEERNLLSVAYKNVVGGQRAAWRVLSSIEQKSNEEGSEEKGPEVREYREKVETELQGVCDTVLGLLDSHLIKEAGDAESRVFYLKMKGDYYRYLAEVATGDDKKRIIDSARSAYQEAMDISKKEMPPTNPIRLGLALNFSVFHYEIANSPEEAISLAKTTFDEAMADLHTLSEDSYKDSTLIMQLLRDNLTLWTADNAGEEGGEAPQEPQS
Sequence of UniProt Q9BWW4 (Q9BWW4 whole entry, looked up): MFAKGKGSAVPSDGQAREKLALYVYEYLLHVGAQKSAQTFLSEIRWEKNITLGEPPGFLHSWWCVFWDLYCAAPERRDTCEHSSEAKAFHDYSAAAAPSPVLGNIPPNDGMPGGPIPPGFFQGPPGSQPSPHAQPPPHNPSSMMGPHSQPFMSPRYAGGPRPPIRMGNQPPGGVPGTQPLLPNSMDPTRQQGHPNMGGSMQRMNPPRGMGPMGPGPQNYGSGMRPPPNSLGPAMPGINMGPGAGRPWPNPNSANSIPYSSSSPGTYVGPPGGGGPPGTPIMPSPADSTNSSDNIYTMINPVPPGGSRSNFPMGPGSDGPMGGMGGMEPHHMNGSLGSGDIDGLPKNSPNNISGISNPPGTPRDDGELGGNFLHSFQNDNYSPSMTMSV
Sequence of UniProt O00161 (O00161 whole entry, looked up): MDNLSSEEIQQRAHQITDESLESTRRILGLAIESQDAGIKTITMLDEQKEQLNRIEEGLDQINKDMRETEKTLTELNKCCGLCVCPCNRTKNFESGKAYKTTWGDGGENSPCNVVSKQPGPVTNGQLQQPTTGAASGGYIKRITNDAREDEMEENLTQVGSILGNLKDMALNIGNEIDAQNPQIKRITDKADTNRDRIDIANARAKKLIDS
Sequence of UniProt Q9UPR3 (Q9UPR3 whole entry, looked up): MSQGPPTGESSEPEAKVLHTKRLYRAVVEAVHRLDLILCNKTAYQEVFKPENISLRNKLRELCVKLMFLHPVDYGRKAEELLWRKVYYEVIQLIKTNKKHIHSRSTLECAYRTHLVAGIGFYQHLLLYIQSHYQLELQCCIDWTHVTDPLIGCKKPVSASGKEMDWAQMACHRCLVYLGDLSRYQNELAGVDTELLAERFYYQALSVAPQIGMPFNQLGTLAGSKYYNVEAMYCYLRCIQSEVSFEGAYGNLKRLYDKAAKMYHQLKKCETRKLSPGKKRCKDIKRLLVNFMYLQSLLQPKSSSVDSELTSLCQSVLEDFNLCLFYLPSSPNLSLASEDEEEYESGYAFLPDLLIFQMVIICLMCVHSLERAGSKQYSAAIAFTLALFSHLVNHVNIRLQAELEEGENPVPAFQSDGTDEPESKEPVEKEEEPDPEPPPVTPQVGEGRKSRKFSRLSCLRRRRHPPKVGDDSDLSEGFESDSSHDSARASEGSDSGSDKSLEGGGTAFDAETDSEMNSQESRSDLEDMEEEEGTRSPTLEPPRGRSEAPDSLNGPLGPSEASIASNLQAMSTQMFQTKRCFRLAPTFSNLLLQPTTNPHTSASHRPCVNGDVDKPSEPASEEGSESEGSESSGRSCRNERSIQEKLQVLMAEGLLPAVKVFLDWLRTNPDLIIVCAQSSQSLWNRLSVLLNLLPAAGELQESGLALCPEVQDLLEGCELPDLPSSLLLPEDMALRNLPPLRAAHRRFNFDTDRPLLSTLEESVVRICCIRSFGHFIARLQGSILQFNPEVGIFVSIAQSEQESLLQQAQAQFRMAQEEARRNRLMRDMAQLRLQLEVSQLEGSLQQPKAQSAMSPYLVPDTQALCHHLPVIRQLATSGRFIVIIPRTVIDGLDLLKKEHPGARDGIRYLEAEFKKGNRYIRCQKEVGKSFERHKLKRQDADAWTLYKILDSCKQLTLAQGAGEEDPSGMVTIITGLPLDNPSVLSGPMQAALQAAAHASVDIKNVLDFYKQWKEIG
Sequence of UniProt Q8N1F8 (Q8N1F8 whole entry, looked up): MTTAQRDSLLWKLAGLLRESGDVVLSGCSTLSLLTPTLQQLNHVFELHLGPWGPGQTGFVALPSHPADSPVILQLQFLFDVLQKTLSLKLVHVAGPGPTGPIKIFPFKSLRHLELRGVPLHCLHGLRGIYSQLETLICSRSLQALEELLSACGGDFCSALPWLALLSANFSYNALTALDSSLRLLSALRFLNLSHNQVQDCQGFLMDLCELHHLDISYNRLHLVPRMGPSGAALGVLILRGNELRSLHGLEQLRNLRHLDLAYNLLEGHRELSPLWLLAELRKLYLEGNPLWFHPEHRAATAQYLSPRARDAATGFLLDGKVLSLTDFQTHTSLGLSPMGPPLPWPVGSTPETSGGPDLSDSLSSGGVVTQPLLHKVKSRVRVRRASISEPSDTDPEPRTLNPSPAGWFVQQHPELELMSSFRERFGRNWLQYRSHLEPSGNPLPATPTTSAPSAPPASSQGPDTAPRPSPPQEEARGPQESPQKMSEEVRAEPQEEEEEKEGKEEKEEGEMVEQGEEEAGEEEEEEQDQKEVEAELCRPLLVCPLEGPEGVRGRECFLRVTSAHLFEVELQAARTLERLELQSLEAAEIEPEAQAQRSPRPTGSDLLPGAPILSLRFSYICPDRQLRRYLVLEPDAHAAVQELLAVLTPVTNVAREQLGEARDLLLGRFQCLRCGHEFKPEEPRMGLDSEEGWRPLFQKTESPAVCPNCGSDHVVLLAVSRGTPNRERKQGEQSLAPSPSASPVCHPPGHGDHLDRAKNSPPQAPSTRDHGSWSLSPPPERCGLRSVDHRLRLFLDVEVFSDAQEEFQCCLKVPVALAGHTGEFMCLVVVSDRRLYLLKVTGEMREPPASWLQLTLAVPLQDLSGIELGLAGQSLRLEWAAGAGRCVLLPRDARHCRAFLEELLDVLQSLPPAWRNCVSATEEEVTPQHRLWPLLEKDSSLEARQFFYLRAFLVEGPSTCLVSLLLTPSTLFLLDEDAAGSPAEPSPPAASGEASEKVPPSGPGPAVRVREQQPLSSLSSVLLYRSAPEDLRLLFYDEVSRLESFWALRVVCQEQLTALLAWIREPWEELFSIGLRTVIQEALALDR
Sequence of UniProt Q96KF7 (Q96KF7 whole entry, looked up): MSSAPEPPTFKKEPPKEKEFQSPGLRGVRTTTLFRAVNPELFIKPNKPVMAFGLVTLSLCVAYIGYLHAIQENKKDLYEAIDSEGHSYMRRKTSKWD
Sequence of UniProt P19623 (P19623 whole entry, looked up): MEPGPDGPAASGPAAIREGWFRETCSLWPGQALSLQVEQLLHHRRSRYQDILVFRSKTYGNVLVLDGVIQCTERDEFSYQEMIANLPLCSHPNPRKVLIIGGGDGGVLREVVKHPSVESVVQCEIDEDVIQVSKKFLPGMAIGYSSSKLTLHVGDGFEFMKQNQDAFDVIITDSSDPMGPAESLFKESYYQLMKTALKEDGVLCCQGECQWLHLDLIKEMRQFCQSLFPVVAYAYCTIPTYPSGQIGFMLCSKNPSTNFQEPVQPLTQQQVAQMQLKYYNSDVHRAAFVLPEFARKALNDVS
Sequence of UniProt Q13395 (Q13395 whole entry, looked up): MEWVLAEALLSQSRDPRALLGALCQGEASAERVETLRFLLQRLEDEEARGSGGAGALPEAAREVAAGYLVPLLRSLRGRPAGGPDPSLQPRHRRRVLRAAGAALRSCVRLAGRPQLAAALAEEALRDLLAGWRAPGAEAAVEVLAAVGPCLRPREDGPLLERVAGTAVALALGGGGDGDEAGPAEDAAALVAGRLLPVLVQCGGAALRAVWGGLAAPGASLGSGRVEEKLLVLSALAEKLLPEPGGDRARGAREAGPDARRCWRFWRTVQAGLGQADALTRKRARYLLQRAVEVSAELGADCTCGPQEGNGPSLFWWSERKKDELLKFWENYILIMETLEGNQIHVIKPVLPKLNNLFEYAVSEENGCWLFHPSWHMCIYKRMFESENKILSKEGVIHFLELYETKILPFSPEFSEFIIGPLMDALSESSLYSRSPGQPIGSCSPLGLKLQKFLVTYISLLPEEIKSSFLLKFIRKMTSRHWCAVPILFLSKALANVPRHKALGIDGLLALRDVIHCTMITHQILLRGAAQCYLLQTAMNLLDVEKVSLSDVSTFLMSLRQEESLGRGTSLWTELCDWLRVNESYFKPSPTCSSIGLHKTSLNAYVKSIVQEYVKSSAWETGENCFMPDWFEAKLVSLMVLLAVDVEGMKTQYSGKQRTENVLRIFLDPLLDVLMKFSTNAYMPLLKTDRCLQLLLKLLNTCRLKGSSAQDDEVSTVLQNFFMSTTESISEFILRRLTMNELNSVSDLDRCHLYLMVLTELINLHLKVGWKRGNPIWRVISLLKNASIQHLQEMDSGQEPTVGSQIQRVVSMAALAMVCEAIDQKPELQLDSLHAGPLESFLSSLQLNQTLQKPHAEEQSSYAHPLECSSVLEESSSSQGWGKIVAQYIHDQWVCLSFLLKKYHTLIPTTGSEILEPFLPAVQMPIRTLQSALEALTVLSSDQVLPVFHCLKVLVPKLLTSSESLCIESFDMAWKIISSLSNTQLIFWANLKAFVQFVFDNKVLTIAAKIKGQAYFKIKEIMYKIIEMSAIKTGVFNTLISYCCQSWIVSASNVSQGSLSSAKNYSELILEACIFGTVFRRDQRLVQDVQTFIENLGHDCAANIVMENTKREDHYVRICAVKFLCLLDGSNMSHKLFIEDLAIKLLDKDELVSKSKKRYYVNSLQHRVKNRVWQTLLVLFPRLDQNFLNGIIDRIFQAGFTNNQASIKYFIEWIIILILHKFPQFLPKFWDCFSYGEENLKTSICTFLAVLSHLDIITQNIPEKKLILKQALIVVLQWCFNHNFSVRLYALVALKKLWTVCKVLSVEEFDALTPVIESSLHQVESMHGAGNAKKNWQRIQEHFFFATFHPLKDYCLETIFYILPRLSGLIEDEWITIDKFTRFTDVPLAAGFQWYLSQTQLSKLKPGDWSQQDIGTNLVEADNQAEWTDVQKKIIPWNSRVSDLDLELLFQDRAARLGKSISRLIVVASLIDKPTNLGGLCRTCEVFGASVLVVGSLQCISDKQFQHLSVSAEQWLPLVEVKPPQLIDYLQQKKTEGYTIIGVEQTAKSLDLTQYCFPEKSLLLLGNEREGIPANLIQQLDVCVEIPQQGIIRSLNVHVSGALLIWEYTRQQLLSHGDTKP

Compound in the assay: C1=CC=C(C=C1)C2=NC(=C(N2)C3=CC=NC=C3)C4=CC(=C(C=C4)Cl)O
The assay is described as follows: log2 fold change, soluble protein after heating vs DMSO (PISA); higher = thermal stabilisation; K562 lysate, 10 uM; active = over 0.2 and 3.5 SD of the protein, either way, in both replicates (recomputed). The procedure, abridged: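 The values are log-two fold changes in thermal stability compared with solvent controls and come from duplicates. They were obtained by TMTpro 16plex LC-MS/MS, with channel sums equalised, on the supernatant after 21,000xg for 90 min. That supernatant came from crude K562 extract at 1 mg/mL protein treated with 10 μM compound for 30 min, heated for 3 min across 48°C-58°C, pooled and brought to 0.5% NP-40 at 4°C.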
In the case of STK11IP (UniProt Q8N1F8), the log2 fold change was -0.007.

Take SPR (UniProt P35270): the log2 fold change was 1.04 (active).

Consider SFN (UniProt P31947), for which the log2 fold change was -0.004.

Consider SPPL2A (UniProt Q8TCT8), for which the log2 fold change was -0.07.

For SPC25 (UniProt Q9HBM1), the log2 fold change is 0.021.

SNW1 (UniProt Q13573): the log2 fold change was -0.006.

Take SMC2 (UniProt O95347): the log2 fold change is 0.013.

TARBP1 (UniProt Q13395): the log2 fold change was 0.044.

In the case of SMC1B isoform 3 (UniProt Q8NDV3), the log2 fold change is 0.02.

With SRM (UniProt P19623), the log2 fold change was 0.004.

On to SRRT (UniProt Q9BXP5), for which the log2 fold change is 0.022.

With SRPK1 (UniProt Q96SB4), the log2 fold change is 0.05.

For the target SNRNP40 (UniProt Q96DI7), the log2 fold change was 0.009.

For the target SHC1 isoform 6 (UniProt P29353), the log2 fold change was 0.011.

For SSBP3 (UniProt Q9BWW4), the log2 fold change is -0.048.

Consider SMIM8 (UniProt Q96KF7), for which the log2 fold change is -0.137.

Consider SNAP23 (UniProt O00161), for which the log2 fold change is 0.039.

On to SPHK1 isoform 2 (UniProt Q9NYA1), for which the log2 fold change was -0.097.

For STK26 (UniProt Q9P289), the log2 fold change is -0.002.

As to STK39 (UniProt Q9UEW8), the log2 fold change is 0.

Consider SMN1 (UniProt Q16637), for which the log2 fold change is 0.096.

With SMG5 (UniProt Q9UPR3), the log2 fold change was -0.074.

Regarding SP1 (UniProt P08047), the log2 fold change is 0.007.

On to SSU72 (UniProt Q9NP77), for which the log2 fold change is 0.07.
